Screening data deposited in PubChem by Broad Institute.
PD-1 reverse act: reversal of PD-1 mediated T-cell inhibition; activation, % (concentration not given with the values); 29,000 tested, under 10 active; primary human CD4 T cells, PD-L1 beads, CellTiter-Glo 96 h; call rule not given here
NOMO-1 viab: STK33 inhibitor candidate reducing NOMO-1 cell viability | NOMO-1 AML viability, CellTiter-Glo luminescence, 72 h | inhibition, % (test concentration not listed) | 37,000 compounds, 7.5% hits | AID 2330; in the data active = inhibition above about 80%; inconclusive = no clear call, values can overlap the other calls
Hedgehog inh: Sonic Hedgehog pathway inhibition; Shh-LIGHT2 Gli-luciferase reporter, 30 h; inhibition, % (test concentration not listed); 22,000 compounds, 2.1% hits;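 active = mean inhibition across valid replicates above about 65%, limit read from the data; inconclusive = mean under the limit, yet half or more replicates past it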;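 note: pathway switched on by Shh-conditioned medium diluted 1 in 25 in low serum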
Numbers stand for hits; i = inactive; ? = inconclusive; nt = not tested or not shown. Most compounds without a hit are left out; they make up all but 7.7% or so of the library.

SMILES	PD-1 reverse act	NOMO-1 viab	Hedgehog inh
CC(C)OC(=O)c1cc(N)c2c(-c3ccc(F)cc3)c(-c3cccs3)sc2n1	i	i	i
CC(=O)O[C@@H]1[C@@H](O)[C@@H](O)[C@H](Oc2c(-c3ccc(O)cc3)oc3cc(O[C@@H]4O[C@@H](C)[C@H](O)[C@@H](O)[C@H]4O)cc(O)c3c2=O)O[C@H]1C	nt	nt	i
CC(=O)OC1C(C)OC(OC2C(CO)OC(OC(=O)[C@]34CCC(C)(C)CC3C3=CCC5[C@@]6(C)CC[C@H](OC7OC(CO)C(OC8OC(CO)C(OC9OCC(O)C(O)C9O)C(O)C8O)C(O)C7O)[C@@](C)(CO)C6CC[C@@]5(C)[C@]3(C)CC4)C(OC3OC(C)C(O)C(O)C3O)C2O)C(O)C1O (some centres not stated)	nt	nt	i
C[C@H](CO)N1C[C@H](C)[C@H](CN(C)Cc2ccc(Cl)c(Cl)c2)Oc2ccc(NS(C)(=O)=O)cc2CC1=O	nt	i	i
C[C@H]1CN([C@@H](C)CO)C(=O)c2cccc(NC(=O)Nc3ccc(C(F)(F)F)cc3)c2O[C@H]1CN(C)S(=O)(=O)c1cccs1	i	90.5	i
COc1ccc(NC(=O)CNC(=O)c2ccco2)cc1	nt	i	nt
CCn1c(SCC(=O)Nc2cccc(C(C)=O)c2)nnc1-c1ccncc1	i	i	nt
Cn1c(SCC(=O)c2ccc([N+](=O)[O-])cc2)nnc1-c1cccs1	i	i	nt
COC(=O)Nc1ccc(S(=O)(=O)N(C)C)cc1	i	i	nt
COc1cccc2c1C(=O)c1c(O)c3c(c(O)c1C2=O)C[C@@](O)(C(C)=O)C[C@@H]3O[C@H]1C[C@H](N)[C@H](O)[C@H](C)O1	nt	120.6	98.6
CC1(C)CC[C@]2(C(=O)O)CC[C@]3(C)C(=CCC4[C@@]5(C)CC[C@H](O[C@@H]6O[C@H](CO)[C@@H](O)[C@H](O)[C@H]6O)[C@@](C)(CO)C5CC[C@]43C)[C@@H]2C1 (some centres not stated)	nt	nt	88
COCc1cc(O)c(O)c(O)c1-c1c(COC)cc(O)c(O)c1O	i	97	i
C[C@H]1CN([C@@H](C)CO)C(=O)c2cccc(NC(=O)Nc3ccc4c(c3)OCO4)c2O[C@@H]1CN(C)Cc1ccc(Cl)c(Cl)c1	nt	91	i
COc1ccc(CC(=O)Nc2cccc(-c3nc4cc5ccccc5cc4[nH]3)c2)cc1	i	135	nt
COc1ccc(NC(=O)c2ccco2)cc1NC(=O)COc1cc(C)c(Cl)c(C)c1	i	96	nt
COc1c(C)c(O)c(C)c(O)c1C(=O)CCc1ccccc1	i	i	i
CSc1nc(-c2cccnc2)nc(-c2ccc(OC(F)(F)F)cc2)c1C#N	i	i	i
CC1(C)CC[C@]2(C(=O)O[C@@H]3O[C@H](CO)[C@@H](O)[C@H](O)[C@H]3O)CC[C@]3(C)C(=CCC4[C@@]5(C)CC[C@H](O[C@@H]6O[C@H](CO)[C@@H](O)[C@H](O[C@@H]7O[C@H](CO)[C@@H](O)[C@H](O)[C@H]7O)[C@H]6O[C@@H]6O[C@H](CO)[C@H](O)[C@H](O)[C@H]6O)C(C)(C)C5CC[C@]43C)[C@@H]2C1 (some centres not stated)	nt	nt	i
COC(=O)C1=CN(C2CC2)C=C(C(=O)OC)C1c1ccccc1	i	i	i
O=C(O)COc1ccc(C(=O)Nc2ccc(F)cc2)cc1	i	i	nt
CC1=C(/C=C/C(C)=C/C=C/C(C)=C\C(=O)O)C(C)(C)CCC1	nt	i	82
CCOc1ccc2c(c1)C(C)=CC(C)(C)N2	nt	i	i
C[S+](O)c1ccc(CSc2nc(-c3ccc(F)cc3)c(-c3ccncc3)[nH]2)cc1 (configuration not stated)	i	i	i
COC(=O)COc1ccc(NC(=O)c2ccc([N+](=O)[O-])c(C)c2)cc1	nt	117.6	nt
C[C@@H]1CN([C@@H](C)CO)C(=O)c2cccc(NC(=O)c3ccc(-c4nccs4)cc3)c2O[C@@H]1CN(C)Cc1ccc(C(F)(F)F)cc1	i	88	i
SMILES	PD-1 reverse act	NOMO-1 viab	Hedgehog inh
CCOC(=O)c1sc2ncn(CC(=O)Nc3cccc(Br)c3)c(=O)c2c1C	nt	i	nt
Cc1cc(C(=O)Nc2ccc(OCC(=O)O)cc2)ccc1[N+](=O)[O-]	nt	i	nt
Cc1cccc(NC(=O)CSc2nnc(-c3ccc(Cl)cc3)n2-c2cccc(C)c2)c1	i	128.0	nt
C[C@H](CO)N1C[C@H](C)[C@@H](CN(C)S(=O)(=O)c2cccs2)Oc2ccc(NC(=O)Nc3ccc(C(F)(F)F)cc3)cc2C1=O	i	92.0	i
Cc1ccc(NC(=O)c2cc(=O)[nH]c(=O)[nH]2)cc1	i	i	i
Cc1ccc(S(=O)(=O)CCSc2cccc(C(=O)Nc3ccccc3)c2)cc1	nt	i	nt
C[C@H](CO)N1C[C@H](C)[C@H](CN(C)S(=O)(=O)c2ccc(Cl)cc2)Oc2c(NC(=O)Nc3ccccc3)cccc2C1=O	nt	i	117
O=C(CCNc1ccc(Oc2ccccc2)cc1)c1ccco1	i	131	nt
COc1ccc(S(=O)(=O)Nc2ccc3c(c2)C(=O)N([C@@H](C)CO)C[C@@H](C)[C@H](CN(C)Cc2ccc(C(=O)Nc4ccccc4N)cc2)O3)cc1	i	i	nt
COc1ccc(NC(=O)Nc2cccc3c2O[C@@H](CN(C)Cc2ccc(Oc4ccccc4)cc2)[C@@H](C)CN([C@H](C)CO)C3=O)cc1	i	116.8	i
C=C1[C@H](O)C[C@H]2[C@@H](/C=C(\C)C(=O)[C@@]3(O)C[C@H](C)[C@H](O)[C@@H]3[C@H]1O)C2(C)C	i	i	i
COc1ccc(CN(C)C[C@H]2Oc3c(NC(=O)Nc4ccc5c(c4)OCO5)cccc3C(=O)N([C@H](C)CO)C[C@@H]2C)cc1	nt	i	i
CC1(C)CC[C@]2(C(=O)O[C@@H]3O[C@H](CO)[C@@H](O)[C@H](O)[C@H]3O)CC[C@]3(C)C(=CCC4[C@@]5(C)C[C@@H](O)[C@H](O)[C@@](C)(CO)C5[C@H](O)C[C@]43C)C2[C@@H]1O (some centres not stated)	i	i	i
CS(=O)(=O)N(CC(=O)Nc1ccc2ccccc2c1)c1ccc(Cl)cc1Cl	i	i	nt
CC(Sc1nc(-c2ccccc2)cc(-c2ccccc2)n1)C(=O)Nc1ccccc1 (configuration not stated)	nt	i	nt
C[C@@H]1CN([C@H](C)CO)C(=O)c2cccc(NC(=O)c3nc4ccccc4s3)c2O[C@@H]1CN(C)CC1CCCCC1	i	i	i
CCn1c(=O)c(C(=O)NCC2CCCO2)c(O)c2ccccc21 (configuration not stated)	nt	i	nt
C[C@@H]1O[C@@H](O[C@H]2[C@H](O[C@H]3[C@H](O[C@H]4CC[C@@]5(C)C(CC[C@]6(C)C5CC=C5[C@@H]7CC(C)(C)C[C@@H](O)[C@]7(C)CC[C@]56C)[C@@]4(C)CO)O[C@H](C(=O)O)[C@@H](O)[C@@H]3O)OC[C@H](O)[C@@H]2O)[C@H](O)[C@H](O)[C@H]1O (some centres not stated)	i	i	i
Cc1c(Cl)cccc1NC(=O)CN(c1cccc(F)c1)S(C)(=O)=O	i	i	nt
C[C@@H]1CN([C@@H](C)CO)C(=O)c2cccc(NC(=O)Nc3ccc4c(c3)OCO4)c2O[C@@H]1CN(C)CC1CCCCC1	i	i	i
C[C@@H]1CN([C@H](C)CO)C(=O)c2cccc(NC(=O)Nc3ccc(F)cc3)c2O[C@@H]1CN(C)S(=O)(=O)c1cccs1	i	i	i
C[C@@H]1CCCCO[C@@H](CN(C)C(=O)Nc2ccc(F)cc2)[C@@H](C)CN([C@H](C)CO)C(=O)c2cc(NS(=O)(=O)c3cn(C)cn3)ccc2O1	i	i	i
Cc1nc(SCC(=O)Nc2sc3c(c2C#N)CCCC3)nc2c1CCCC2	i	i	nt
C[C@@H]1CN([C@H](C)CO)C(=O)c2cccc(NC(=O)C3CC3)c2O[C@H]1CN(C)S(=O)(=O)c1cccs1	i	i	i
N#C/C(=C/c1ccc(O)c(O)c1)C(=O)OC/C=C/c1ccccc1	nt	99	?
C[C@@H]1CN([C@@H](C)CO)C(=O)c2cccc(NS(=O)(=O)c3ccc(Cl)cc3)c2O[C@H]1CN(C)S(=O)(=O)c1cccs1	nt	i	i
